Measurements taken from PubChem BioAssay (Tox21).
Unmarked numbers belong to inactive results. Calls of active or inactive are those of the source. Calls come from the whole dose curve; as a rule, active = well fitted curve in the direction sought with a large enough effect in the repeat runs; inconclusive = weak or mixed curves; inactive = flat fitted curve, though single readings scatter.

assay: qHTS assay to test for compound auto fluorescence at 590 nm (red) in HepG2 cell free culture (AID 720684); details: cell-free medium autofluorescence, red 540/590 nm; series mostly up to 91.3 µM; fluorescence, % of Rose Bengal: at the top concentration
Outline: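 Compounds are added to culture medium (MEM, 10% FBS) lacking cells, then fluorescence is read at excitation 540 nm, emission 590 nm, with Rose Bengal sodium as the equivalency standard.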
% is set by controls: 0 for no effect and ±100 for the full control effect.

Row | Compound | fluorescence, % of Rose Bengal | Potency
1 | CCCNCCC | 0.028% | 
2 | CC(C(=O)O)c1ccc2c(c1)[nH]c1ccc(Cl)cc12 (stereo unspecified) | -0.103% [at 46 µM] | 
3 | O=C1CCc2ccc(OCCCCN3CCN(c4cccc(Cl)c4Cl)CC3)cc2N1 | 0.0902% [at 46 µM] | 
4 | COC(=O)C1=C(C)NC(C)=C(C(=O)OCCN2CCN(C(c3ccccc3)c3ccccc3)CC2)C1c1cccc([N+](=O)[O-])c1 (stereo unspecified) | 0.0826% [at 46 µM] | 
5 | C#C[C@]1(OC(C)=O)CC[C@H]2[C@@H]3CCC4=C[C@@H](OC(C)=O)CC[C@@H]4[C@H]3CC[C@@]21C |  | inactive
6 | Nc1nc(-c2ccccc2)cs1 | -0.259% | 
7 | CC1(C)[C@@H](O)CC[C@]2(C)[C@H]3C(=O)C=C4[C@@H]5C[C@@](C)(C(=O)O)CC[C@]5(C)CC[C@@]4(C)[C@]3(C)CC[C@@H]12 |  | inactive
8 | COc1cccc2c1C(=O)c1c(O)c3c(c(O)c1C2=O)C[C@@](O)(C(C)=O)C[C@@H]3O[C@H]1C[C@H](N)[C@H](O)[C@H](C)O1 | 9.13% [at 46 µM] | 
9 | CCc1cccc(CC)c1NC(=O)CN(CC(=O)O)CC(=O)O | -0.249% [at 18.6 µM] | 
10 | CN1CCC[C@@H]1CCO[C@](C)(c1ccccc1)c1ccc(Cl)cc1 | -0.0254% [at 46 µM] | 
11 | O=c1oc2cc(O)ccc2c2oc3cc(O)ccc3c12 | 0.0511% | 
12 | Clc1ccnc(Cl)n1 | 0% [at 95.7 µM] | 
13 | O=C1c2ccccc2C(=O)N1SC1CCCCC1 |  | inactive
14 | CNc1ccc([N+](=O)[O-])cc1 | -0.0213% | 
15 | CCOC(=O)c1ccc(C2CCC(NC[C@H](O)COc3ccc(O)c(NS(C)(=O)=O)c3)CC2)cc1 (stereo partly specified) | 0.0955% | 
16 | CN(C)c1ccc(C(=C2C=CC(=[N+](C)C)C=C2)c2ccc(N(C)C)cc2)cc1 |  | inactive
